Consider 38 compounds from PubChem BioAssay (NCI).

The structures appear in SMILES notation. This is part of a sample that, as a whole, favours compounds with a hit. Of some 83,000 tested, about 20% had one in any assay.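 Single-dose data. Exposure time 48 hours. Values below 10 considered active.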 A number with no mark means an inactive call. Active and inactive are the calls of the source.

One assay concerns HCT-116 colon. The assay is described as follows: NCI-60 one-dose screen, 48 h (100 = growth as untreated, 0 = no growth, -100 = all killed). To be noted: 10 µM unless noted.
Take `CC1(C)c2[nH]c3ccccc3c2C[C@]2(C)[C@H]3C(=O)C=C4[C@@H]5C[C@@](C)(C(N)=O)CC[C@]5(C)CC[C@@]4(C)[C@]3(C)CC[C@@H]12`: the growth is 46.3%.

For the compound `C[C@H]1[C@H](C)CC[C@]2(C(=O)NCC#CCN3CCN(C)CC3)CC[C@]3(C)C(=CC[C@@H]4[C@@]5(C)Cc6c([nH]c7ccccc67)C(C)(C)[C@@H]5CC[C@]43C)[C@H]12`, the growth is 25.8%.

Regarding `CC(=O)O[C@@H]1C2CCC3C(CC[C@@]4(C)C3CC[C@@H]4C(C)N(C)C)[C@@]2(C)CC[C@@H]1NC(=O)C=C(C)C` (stereo partly specified), the growth is -55% (active).

`CCN1C(=O)N(CC)C2Nn3c(s/c(=C\c4ccc(OC)cc4)c3=O)=NC21` (stereo unspecified): the growth was 29.4%.

For the compound `CN1CCC(=C(c2ccccc2)c2ccccc2)C(c2ccccc2)C1` (stereo unspecified), the growth was 71.3%.

Regarding `O=C(Cc1ccccc1)NNc1nc(Cl)nc(N2CCN(C(c3ccccc3)c3ccccc3)CC2)n1`, the growth is 80%.

For the compound `N#CC(C#N)=Cc1cc2ccccc2nc1Oc1ccc(C(F)(F)F)cc1`, the growth was 89.8%.

`COc1cc(/C=C\c2cc(OC)c(OC)c(OC)c2)cc(N)c1OC`: the growth is 79.1%.

As for `COc1cccc(-c2nc3occn3c2-c2ccnc(NCCCNS(=O)(=O)c3ccc(C(F)(F)F)cc3)n2)c1`, the growth was 83.9%.

Consider `O=C(O)c1ccc2c(c1)C(=O)N(Cc1ccccc1)C2=O`, for which the growth was 96.8%.

On to `C=C(C)[C@@H]1CC[C@]2(C(=O)N3CCN(C)CC3)CC[C@]3(C)[C@H](CC[C@@H]4[C@@]5(C)CC[C@H](O)C(C)(C)[C@@H]5CC[C@]43C)[C@@H]12`, for which the growth is -98.3% (active).

In the case of `Cn1cc(-c2nc(-c3c[nH]c4c(Cl)nccc34)cs2)c2cc(Br)ccc21`, the growth was 88.8%.

Turning to `O=S(=O)(NCCCNc1nccc(-c2c(-c3cccc(F)c3)nc3sccn23)n1)c1cccc(F)c1`, the growth is 48%.

Turning to `Cn1c(N2NC(=O)C(N=Nc3ccc(S(N)(=O)=O)cc3)C2=O)nc(-c2ccco2)c(C#N)c1=O` (stereo unspecified), the growth is 76.4%.

As for `NC(=S)N1N=C(c2ccccc2)CC1c1cn(-c2ccccc2)nc1-c1ccc(OCc2ccccc2)cc1` (stereo unspecified), the growth was 88.5%.

Regarding `CCCCOc1ccc(/C(C)=N/Nc2cc(C)nc3ccc(Br)cc23)cc1`, the growth is 27.7%.

With `CN(C)CC(O)c1ccc(/C=C/c2ccc(Cl)cc2)cc1` (stereo unspecified), the growth is -58.3% (active).

As for `CC(=O)Nc1cccc(-c2ccc3c(c2)NC(=O)/C3=C\c2ccc[nH]2)c1`, the growth is 37%.

On to `O=C(Nc1ncc(Cc2cc(Cl)ccc2Cl)s1)c1cccs1`, for which the growth is 35.3%.

Regarding `N#C/C(=C\c1ccc([N+](=O)[O-])s1)c1nc2cc(Cl)ccc2s1`, the growth is -36.4% (active).

For the compound `CCN(Cc1ccccc1)c1ccc(C=O)cc1`, the growth was 91.3%.

As for `CCN1CCN(CCNc2nccc(-c3c(-c4cccc(OC)c4)nc4occn34)n2)S1(=O)=O`, the growth was 99.8%.

`CNC(=O)c1cc(Cn2nc(C)c(NC(=O)Nc3ccc(Cl)c(C(F)(F)F)c3)c2C)ccn1`: the growth is 86.7%.

For `CC1(C)CC(=O)C2=C(C1)N(c1ccc(F)cc1F)C(N)=C(C#N)C2c1cc(Br)ccc1F` (stereo unspecified), the growth is 80.9%.

Regarding `CCC(CC)NCC(C)(C)O`, the growth was 103%.

Regarding `COCCCN1CC(O)=C(c2nc(-c3ccc(C)cc3)cs2)C1=N`, the growth is 90.3%.

Consider `CC(=O)N1c2ccccc2NC2=C(C(=O)NC2(C)C)C1c1ccco1` (stereo unspecified), for which the growth is 87.8%.

Take `Cc1c(C(=O)NCCC(=O)NO)sc2ncnc(Nc3ccc(F)c(Cl)c3)c12`: the growth is 107%.

On to `COc1ccc(C(=O)c2cc(C)c(OC)c(C)c2)c(OC)c1OC(=O)C(Cl)Cl`, for which the growth is 1.56% (active).

Turning to `COc1ccc(-c2[nH][nH]c(=O)c2-c2nc3ccccc3s2)cc1`, the growth is 101%.

Turning to `CN(C)c1ccc(Nc2c3ccccc3nc3cc(NC(=O)CCN4CCCC4)ccc23)cc1`, the growth is -56.2% (active).

On to `CCOC(=O)c1ccc2c(c1)ncn2-c1ccc(NC(=O)Nc2cccc(C)c2)cc1`, for which the growth was 57.2%.

Regarding `C/C=C(\C)C(=O)NC1=CC[C@@]2(C)C(=CCC3C2CC[C@@]2(C)C3CC[C@@H]2C(C)N(C)C)C1=O` (stereo partly specified), the growth was 10.4%.

On to `COc1ccc(NC(N)=NCCCOc2ccc(F)cc2)cc1`, for which the growth is 54%.

Turning to `Cc1cc2nc3c4cc(C=O)ccc4n(CCN(C)C)c3nc2cc1C`, the growth is 10.2%.

`CC(=O)N1N=C(c2ccc(-n3ccc(C(F)(F)F)n3)c(F)c2)CC1c1ccc[nH]1` (stereo unspecified): the growth is 103%.

Take `Brc1ccc(Nc2csc(-c3ccccn3)n2)cc1`: the growth was 88.8%.

As to `Cc1ccc(C(=O)/C(=C\c2ccc([N+](=O)[O-])cc2)S(=O)Cc2ccc(F)cc2)cc1` (stereo unspecified), the growth was -70.7% (active).

Another assay has as its system HCC-2998 colon. Described as above. The following applies: 10 µM unless noted.
For the compound `CC1(C)c2[nH]c3ccccc3c2C[C@]2(C)[C@H]3C(=O)C=C4[C@@H]5C[C@@](C)(C(N)=O)CC[C@]5(C)CC[C@@]4(C)[C@]3(C)CC[C@@H]12`, the growth is 79.2%.

`C[C@H]1[C@H](C)CC[C@]2(C(=O)NCC#CCN3CCN(C)CC3)CC[C@]3(C)C(=CC[C@@H]4[C@@]5(C)Cc6c([nH]c7ccccc67)C(C)(C)[C@@H]5CC[C@]43C)[C@H]12`: the growth was 76.6%.

`CC(=O)O[C@@H]1C2CCC3C(CC[C@@]4(C)C3CC[C@@H]4C(C)N(C)C)[C@@]2(C)CC[C@@H]1NC(=O)C=C(C)C` (stereo partly specified): the growth was -23.5% (active).

Turning to `CCN1C(=O)N(CC)C2Nn3c(s/c(=C\c4ccc(OC)cc4)c3=O)=NC21` (stereo unspecified), the growth is 95.7%.

Turning to `CN1CCC(=C(c2ccccc2)c2ccccc2)C(c2ccccc2)C1` (stereo unspecified), the growth was 88.7%.

For the compound `O=C(Cc1ccccc1)NNc1nc(Cl)nc(N2CCN(C(c3ccccc3)c3ccccc3)CC2)n1`, the growth was 73.6%.

Regarding `N#CC(C#N)=Cc1cc2ccccc2nc1Oc1ccc(C(F)(F)F)cc1`, the growth is 106%.

For `COc1cc(/C=C\c2cc(OC)c(OC)c(OC)c2)cc(N)c1OC`, the growth was 73.1%.

On to `COc1cccc(-c2nc3occn3c2-c2ccnc(NCCCNS(=O)(=O)c3ccc(C(F)(F)F)cc3)n2)c1`, for which the growth is 124%.

For the compound `O=C(O)c1ccc2c(c1)C(=O)N(Cc1ccccc1)C2=O`, the growth is 99.2%.

Regarding `C=C(C)[C@@H]1CC[C@]2(C(=O)N3CCN(C)CC3)CC[C@]3(C)[C@H](CC[C@@H]4[C@@]5(C)CC[C@H](O)C(C)(C)[C@@H]5CC[C@]43C)[C@@H]12`, the growth is -85.3% (active).

For `Cn1cc(-c2nc(-c3c[nH]c4c(Cl)nccc34)cs2)c2cc(Br)ccc21`, the growth is 114%.

Turning to `O=S(=O)(NCCCNc1nccc(-c2c(-c3cccc(F)c3)nc3sccn23)n1)c1cccc(F)c1`, the growth is 99.3%.

With `Cn1c(N2NC(=O)C(N=Nc3ccc(S(N)(=O)=O)cc3)C2=O)nc(-c2ccco2)c(C#N)c1=O` (stereo unspecified), the growth was 51.1%.

For `NC(=S)N1N=C(c2ccccc2)CC1c1cn(-c2ccccc2)nc1-c1ccc(OCc2ccccc2)cc1` (stereo unspecified), the growth is 103%.

In the case of `CCCCOc1ccc(/C(C)=N/Nc2cc(C)nc3ccc(Br)cc23)cc1`, the growth was 45.8%.

As for `CN(C)CC(O)c1ccc(/C=C/c2ccc(Cl)cc2)cc1` (stereo unspecified), the growth was -69% (active).

As to `CC(=O)Nc1cccc(-c2ccc3c(c2)NC(=O)/C3=C\c2ccc[nH]2)c1`, the growth is 57.1%.

`O=C(Nc1ncc(Cc2cc(Cl)ccc2Cl)s1)c1cccs1`: the growth is 58.4%.

As to `N#C/C(=C\c1ccc([N+](=O)[O-])s1)c1nc2cc(Cl)ccc2s1`, the growth was 14.9%.

For `CCN(Cc1ccccc1)c1ccc(C=O)cc1`, the growth is 93.7%.

Regarding `CCN1CCN(CCNc2nccc(-c3c(-c4cccc(OC)c4)nc4occn34)n2)S1(=O)=O`, the growth is 130%.

For the compound `CNC(=O)c1cc(Cn2nc(C)c(NC(=O)Nc3ccc(Cl)c(C(F)(F)F)c3)c2C)ccn1`, the growth is 105%.

For the compound `CC1(C)CC(=O)C2=C(C1)N(c1ccc(F)cc1F)C(N)=C(C#N)C2c1cc(Br)ccc1F` (stereo unspecified), the growth is 107%.

`CCC(CC)NCC(C)(C)O`: the growth was 92.2%.

For `COCCCN1CC(O)=C(c2nc(-c3ccc(C)cc3)cs2)C1=N`, the growth is 112%.

On to `CC(=O)N1c2ccccc2NC2=C(C(=O)NC2(C)C)C1c1ccco1` (stereo unspecified), for which the growth was 88.1%.

On to `Cc1c(C(=O)NCCC(=O)NO)sc2ncnc(Nc3ccc(F)c(Cl)c3)c12`, for which the growth is 105%.

On to `COc1ccc(C(=O)c2cc(C)c(OC)c(C)c2)c(OC)c1OC(=O)C(Cl)Cl`, for which the growth is 9.93% (active).

Turning to `COc1ccc(-c2[nH][nH]c(=O)c2-c2nc3ccccc3s2)cc1`, the growth is 99.6%.

With `CN(C)c1ccc(Nc2c3ccccc3nc3cc(NC(=O)CCN4CCCC4)ccc23)cc1`, the growth was -83.3% (active).

Turning to `CCOC(=O)c1ccc2c(c1)ncn2-c1ccc(NC(=O)Nc2cccc(C)c2)cc1`, the growth was 90.6%.

Take `C/C=C(\C)C(=O)NC1=CC[C@@]2(C)C(=CCC3C2CC[C@@]2(C)C3CC[C@@H]2C(C)N(C)C)C1=O` (stereo partly specified): the growth is 31.3%.

`COc1ccc(NC(N)=NCCCOc2ccc(F)cc2)cc1`: the growth is 76.3%.

`Cc1cc2nc3c4cc(C=O)ccc4n(CCN(C)C)c3nc2cc1C`: the growth was 40.6%.

As to `CC(=O)N1N=C(c2ccc(-n3ccc(C(F)(F)F)n3)c(F)c2)CC1c1ccc[nH]1` (stereo unspecified), the growth was 111%.

Consider `Brc1ccc(Nc2csc(-c3ccccn3)n2)cc1`, for which the growth was 92.2%.

`Cc1ccc(C(=O)/C(=C\c2ccc([N+](=O)[O-])cc2)S(=O)Cc2ccc(F)cc2)cc1` (stereo unspecified): the growth is 22.8%.
